Screening results deposited in PubChem BioAssay by Broad Institute.
NOMO-1 viab: STK33 inhibitor candidate reducing NOMO-1 cell viability; NOMO-1 AML viability, CellTiter-Glo luminescence, 72 h; inhibition, % (concentration not given with the values); 37,000 tested, 7.5% active; AID 2330; in the data active = inhibition above about 80%; inconclusive = no clear call, values can overlap the other calls
ROS inducer: inducers of reactive oxygen species in cancer cells; ROS induction (% of piperlongumine), % at 10 µM; U2OS ROS induction, H2DCF-DA fluorescence; 46,000 tested, 2% active; in the data active = ROS induction above about 79%, passing the limit was not always enough; inconclusive = no clear call, values can overlap the other calls
Each line names hits and unclear results; the compound was inactive in the other large screens. Only a selection was taken, and hits are over-represented in it overall.

C[C@H]1CN([C@@H](C)CO)C(=O)c2cc(NS(=O)(=O)c3ccc(Cl)cc3)ccc2O[C@H]1CN(C)S(C)(=O)=O	none
C[C@H](CO)N1C[C@H](C)[C@H](CN(C)CC2CC2)OCc2cnnn2CCCC1=O	ROS inducer 137 (no result: NOMO-1 viab)
Cc1ccc(S(=O)(=O)N(C)C[C@H]2Oc3c(NC(=O)C4CCCCC4)cccc3C(=O)N([C@@H](C)CO)C[C@H]2C)cc1	none
C[C@@H]1CN([C@@H](C)CO)C(=O)c2cc(NC(=O)Nc3ccc(C(F)(F)F)cc3)ccc2O[C@H]1CN(C)C(=O)Nc1ccc(C(F)(F)F)cc1	NOMO-1 viab 104.7
O[C@@H]1[C@@H](O)[C@H](OC/C=C/c2ccccc2)O[C@H](CO[C@@H]2OC[C@H](O)[C@H](O)[C@H]2O)[C@H]1O	none
Cc1noc(C)c1NC(=O)Nc1ccc2c(c1)CC(=O)N([C@@H](C)CO)C[C@H](C)[C@H](CN(C)Cc1ccc(C(=O)Nc3ccccc3N)cc1)O2	NOMO-1 viab 87.6
C[C@@H]1CN([C@H](C)CO)C(=O)c2cccc(NC(=O)Nc3ccc(C(F)(F)F)cc3)c2O[C@@H]1CN(C)Cc1ccc2c(c1)OCO2	NOMO-1 viab 104
C[C@H]1CN([C@@H](C)CO)C(=O)Cc2cc(NS(=O)(=O)c3ccc(Cl)cc3)ccc2O[C@@H]1CN(C)CC1CC1	none
Cc1ccc(-c2nc3ccccc3s2)cc1NC(=O)COc1cccc(C)c1C	NOMO-1 viab 89.3
COC(=O)C(O)(c1ccc(NC(=S)NC(=O)c2ccc(Cl)cc2Cl)c(OC)c1)C(F)(F)F (stereo not drawn)	NOMO-1 viab 124
O=C(CCCOc1ccc(Cl)cc1Cl)Nc1c[nH]c(=O)[nH]c1=O	none
CC(C)NC(=O)Nc1ccc2c(c1)CC(=O)N([C@H](C)CO)C[C@H](C)[C@H](CN(C)Cc1ccc(Oc3ccccc3)cc1)O2	NOMO-1 viab inconclusive
C[C@@H]1CN([C@H](C)CO)C(=O)Cc2cc(NC(=O)Nc3ccccc3)ccc2O[C@@H]1CN(C)Cc1ccc(Oc2ccccc2)cc1	NOMO-1 viab 115
CC(C)=CCOc1cc(C)cc2oc(=O)cc(-c3ccccc3)c12	ROS inducer 84 (no result: NOMO-1 viab)
Cc1ccc(S(=O)(=O)N(C)C[C@@H]2Oc3ccc(NC(=O)Nc4ccc(F)cc4)cc3CC(=O)N([C@H](C)CO)C[C@H]2C)cc1	none
COc1cc(C2NC(=S)NC(c3ccccc3)=C2C(=O)c2ccccc2)cc(I)c1OCCO (stereo not drawn)	none
C[C@@H]1CN([C@@H](C)CO)C(=O)c2cc(NC(=O)NC3CCCCC3)ccc2O[C@H]1CN(C)S(=O)(=O)c1cn(C)cn1	none
Cc1ccccc1S(=O)(=O)/N=C(\N)c1ccccc1	none (no result: NOMO-1 viab)
Cc1ccc2c(c1)c1nnc(SCCN3CCOCC3)nc1n2Cc1ccccc1	ROS inducer 113
COc1ccc(OCC(=O)Nc2ccc(-c3nc4cc(C)ccc4o3)cc2)cc1	none
NC(=O)CSc1nc2c(c(=O)n1Cc1ccccc1)C1(CCCC1)Cc1ccccc1-2	none (no result: ROS inducer)
COc1ccc(NC(=O)CC(C(=O)O)N(C)C)cc1 (stereo not drawn)	none
C[C@H]1CN([C@@H](C)CO)C(=O)Cc2cc(NC(=O)Cc3ccccc3)ccc2O[C@@H]1CN(C)Cc1ccc(Oc2ccccc2)cc1	none
COC(=O)c1ccccc1NC(=O)C1CC(c2ccc(Cl)c(Cl)c2)=NO1 (stereo not drawn)	none (no result: ROS inducer)
C[C@@H]1CN([C@H](C)CO)C(=O)Cc2cc(NC(=O)C3CC3)ccc2O[C@@H]1CN(C)S(=O)(=O)c1ccc(F)cc1	none
O=C(NCc1ccccn1)c1nn2c(C(F)(F)F)cc(-c3ccccc3)nc2c1Cl	none
C[C@H]1CN([C@@H](C)CO)C(=O)Cc2cc(NC(=O)Nc3ccc4c(c3)OCO4)ccc2O[C@H]1CN(C)S(=O)(=O)c1ccc(Cl)cc1	NOMO-1 viab 127
C[C@@H]1CN([C@H](C)CO)C(=O)c2cccc(NC(=O)Nc3ccc4c(c3)OCO4)c2O[C@@H]1CN(C)Cc1ccc(Cl)c(Cl)c1	none
COC(=O)C(CC#Cc1ccc2c(c1)[C@]1(C(=O)N2)[C@H](c2ccc(OCCO)cc2)N2[C@H](c3ccccc3)[C@H](c3ccccc3)OC(=O)[C@H]2[C@@H]1C(=O)N1CCCCCCC1)C(=O)OC	ROS inducer 128 (no result: NOMO-1 viab)
COc1ccc([C@@H]2C=C(C(=O)NCc3ccccc3)O[C@H](OCc3ccc(CO)cc3)C2)cc1	none (no result: NOMO-1 viab)
COCCOC(=O)N1C(=O)[C@@]2(c3ccccc31)[C@H](c1ccccc1OCCO)N1[C@H](c3ccccc3)[C@H](c3ccccc3)OC(=O)[C@H]1[C@@H]2C(=O)NC[C@H](O)c1ccccc1	ROS inducer 348 (no result: NOMO-1 viab)
COc1cc2nc(N3CCN(C(=O)C4COc5ccccc5O4)CC3)nc(N)c2cc1OC (stereo not drawn)	none
C[C@@H]1CN([C@@H](C)CO)C(=O)Cc2cc(NC(=O)Nc3ccc4c(c3)OCO4)ccc2O[C@@H]1CN(C)Cc1ccc(C(=O)Nc2ccccc2N)cc1	NOMO-1 viab 101.1
O=C(NCCc1c[nH]c2ccccc12)NC1CCCCC1	none
COc1ccc(NC(=O)N(C)C[C@H]2Oc3ccc(NC(=O)Nc4ccc5c(c4)OCO5)cc3CC(=O)N([C@H](C)CO)C[C@H]2C)cc1	none
C[C@@H]1CN([C@@H](C)CO)C(=O)c2cccc(NC(=O)CCCCCC(=O)Nc3ccccc3N)c2O[C@@H]1CN(C)S(=O)(=O)c1ccccc1	NOMO-1 viab 104
O=C(c1ccc(Br)cc1)N1Cc2ccccc2NC1=S	NOMO-1 viab 125
C[C@H]1CN([C@@H](C)CO)C(=O)c2cc(NC(=O)Nc3ccc(C(F)(F)F)cc3)ccc2O[C@H]1CN(C)C(=O)Nc1ccc(F)cc1	none
O=C(Nc1ccccc1C(=O)NC1CCCCC1)c1ccc(Cl)c(S(=O)(=O)N2CCOCC2)c1	none
Cn1c(SCc2nc3ccccc3c(=O)[nH]2)nnc1-c1cc2cc(Br)ccc2o1	none
CSc1ncc(Cl)c(C(=O)Nc2sc3c(c2C(=O)NCCc2ccccc2)CCC3)n1	none
Nc1nc(CN2CCN(C(=O)c3ccco3)CC2)nc(N2CCCc3ccccc32)n1	none
C[C@@H]1CN([C@@H](C)CO)C(=O)Cc2cc(NC(=O)C3CC3)ccc2O[C@@H]1CN(C)Cc1ccc(C(=O)Nc2ccccc2N)cc1	NOMO-1 viab 82.0
C[C@@H]1CN([C@@H](C)CO)C(=O)c2cc(NS(C)(=O)=O)ccc2O[C@H]1CN(C)C	none
COc1ccc(NC(=O)N(C)C[C@@H]2Oc3c(NS(=O)(=O)c4cccs4)cccc3C(=O)N([C@@H](C)CO)C[C@H]2C)cc1	none
COc1cc(/C=C2/SC(=Nc3cc(C)cc(C)c3)NC2=O)cc(Br)c1OC	NOMO-1 viab 120
